Laboratory results published in the supplement of paper PMC3334620.
In all, about 33,000 sequences were measured (“E-score (-0.5 to 0.5)”: median about -0.032, highest 2% from about 0.36 on). This is one part of a sample in which the highest values are shown more often than they occur.

Biological target: T1, Sko1 (UniProt Q02100)
T1 sequence: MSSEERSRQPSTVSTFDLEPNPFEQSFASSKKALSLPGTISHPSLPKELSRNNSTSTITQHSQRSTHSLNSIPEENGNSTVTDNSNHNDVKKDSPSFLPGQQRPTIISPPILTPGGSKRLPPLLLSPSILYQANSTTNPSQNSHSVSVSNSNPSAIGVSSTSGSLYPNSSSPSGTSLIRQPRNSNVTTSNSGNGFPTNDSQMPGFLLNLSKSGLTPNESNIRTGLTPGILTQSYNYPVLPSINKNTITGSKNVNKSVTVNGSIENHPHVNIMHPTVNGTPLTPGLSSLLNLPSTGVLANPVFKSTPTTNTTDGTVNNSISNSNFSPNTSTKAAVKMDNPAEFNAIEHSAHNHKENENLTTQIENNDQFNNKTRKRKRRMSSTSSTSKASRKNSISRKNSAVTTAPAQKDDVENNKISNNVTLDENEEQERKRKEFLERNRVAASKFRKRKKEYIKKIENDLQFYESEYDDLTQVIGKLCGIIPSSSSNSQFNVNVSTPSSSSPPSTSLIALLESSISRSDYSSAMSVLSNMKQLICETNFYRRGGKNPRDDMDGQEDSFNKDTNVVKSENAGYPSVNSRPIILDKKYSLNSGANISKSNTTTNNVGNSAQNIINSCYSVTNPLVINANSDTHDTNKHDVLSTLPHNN
Assay: PBM E-score (8-mer binding enrichment) (E-score (-0.5 to 0.5)); higher = stronger / more preferred TF binding
Conditions: protein concentration: 200 nM; construct: GST-full length
Method in brief: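 Each ungapped eight-base word and its reverse complement, pooled, received an E-score from the Universal PBM Analysis Suite. Underlying scans, normalised with masliner, recorded fluorescent anti-GST bound to GST-tagged yeast transcription factors. These were applied at about 100-200 nM to universal all-10-mer Agilent arrays double-stranded by primer extension.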

Row | Sequence | PBM E-score
1 | AGTCGTCG | -0.148
2 | TATCATCA | 0.272
3 | CGTAAGAA | 0.349
4 | AATCACGA | 0.0581
5 | AGACTATA | 0.00094
6 | TGATGTAA | 0.434
7 | ACACCACG | 0.063
8 | ATCGCTAG | -0.0122
9 | ATTGCGAG | -0.0027
10 | AGAACGTA | 0.366
11 | CGCAAGCA | 0.0501
12 | GCTACGAA | 0.239
13 | TCATTGAA | 0.146
14 | ACGTGATA | 0.409
15 | GACAATCA | 0.00255
16 | AATGACAG | 0.0139
17 | AATCGTCC | 0.0937
18 | ACGAGACG | 0.126
19 | CCGTACGG | -0.262
20 | AGCGTCAG | 0.154
21 | ATAACCAT | 0.057
22 | ATAATGAG | 0.114
23 | ATTAAGCG | 0.0319
24 | CGTCGTCA | 0.362
25 | AGACTCAC | -0.129

Row | Sequence | PBM E-score
26 | AGGAGCCA | -0.258
27 | GCGGACGC | -0.0227
28 | ATTCGAAG | 0.0402
29 | ACGCGTGA | 0.32
30 | CAGCATCG | -0.332
31 | ACGTTTTA | 0.364
32 | CGCTTGCA | -0.102
33 | GAAATTAC | 0.323
34 | AGTCGTCA | 0.37
35 | AGCGTCAA | 0.166
36 | ACAACCGG | -0.197
37 | AGGTGGTG | -0.0259
38 | GTAACCTA | 0.192
39 | CGACGTGA | 0.344
40 | TGGTCACA | 0.0263
41 | ACAACTAA | 0.161
42 | GTGATGTA | 0.397
43 | GTCATCAA | 0.33
44 | ATGCACTG | -0.0475
45 | ATCATTGA | 0.272
46 | CTCCCCAC | -0.00257
47 | ACAGTCCG | -0.182
48 | AGGTGACC | -0.0978
49 | GTCCGTCA | 0.179
50 | CCAGTACG | 0.215

Row | Sequence | PBM E-score
51 | AGATACCC | -0.0725
52 | AATATGAG | 0.146
53 | GTCATATA | 0.373
54 | AAGACCCC | -0.274
55 | ATTACATC | 0.403
56 | CTTAATGC | 0.0192
57 | CGCTCTCA | -0.0854
58 | GTGCTTCA | 0.0642
59 | ACCGTCAT | 0.378
60 | ACGTCGTC | 0.387
61 | CGTGACGC | 0.422
62 | CCGTCATC | 0.36
63 | CTCAGTTA | -0.0515
64 | ACATGACT | -0.0468
65 | CGCGAACC | -0.0595
66 | CACGTGAA | 0.319
67 | AGGAGTGA | 0.0137
68 | CTAGACTA | -0.139
69 | AGGCACGA | 0.0425
70 | CCACGTAG | 0.377
71 | ACGTAGGA | 0.446
72 | ACAGGAGT | -0.0316
73 | AGTCACAG | -0.0124
74 | GCAACCCC | -0.249
75 | ACGTCAGC | 0.48

Row | Sequence | PBM E-score
76 | CGTTATTA | 0.303
77 | AGCACATA | 0.0436
78 | AGGCCCAT | -0.288
79 | ATTACGGG | 0.206
80 | CGTCAGGA | 0.39
81 | GTACGGTA | 0.207
82 | ACGAAGGG | 0.129
83 | CTTTCATA | 0.257
84 | GAGAAACC | -0.146
85 | CTAACGGA | 0.007
86 | TACACTAA | -0.0348
87 | AGATGCAT | -0.0801
88 | GATTACTA | 0.204
89 | AGTATGAT | 0.286
90 | CGTTACGC | 0.362
91 | ATGTCAAG | 0.187
92 | ACCGTAAG | 0.123
93 | ACATCATG | 0.393
94 | ACGTGCCG | 0.243
95 | ATCGTATA | 0.197
96 | CAGTGACG | 0.408
97 | CTACGTAG | 0.449
98 | AGTCAGTC | -0.02
99 | CGTATACA | 0.372
100 | CGGTGGAA | -0.188

Row | Sequence | PBM E-score
101 | GCCAGCAA | -0.205
102 | ACGTATGA | 0.473
103 | TACGCAAA | 0.415
104 | CAACATTC | -0.167
105 | AAACGCAA | 0.335
106 | TCGGGCAA | -0.0812
107 | CCCCACGG | -0.22
108 | AGCTTAGG | -0.198
109 | GAGACTGC | -0.054
110 | TCACGCAA | 0.384
111 | GGTAATTA | 0.239
112 | GAGGGCGA | -0.265
113 | CATTTACA | 0.103
114 | CCATCATA | 0.0672
115 | ACGTATAT | 0.453
116 | GCCTTCCA | -0.222
117 | CTAGGGAG | -0.148
118 | GGGCTAAA | -0.182
119 | CTTGAAAG | -0.0877
120 | ATTGCGCA | 0.251
121 | ACGTACGG | 0.38
122 | CCAACGTA | 0.387
123 | CGTAACCC | 0.289
124 | CGCGGAAC | -0.165
125 | GACTCTGA | -0.104

Row | Sequence | PBM E-score
126 | AACGTATT | 0.434
127 | ATTACAAA | 0.234
128 | AACCCAAG | -0.00525
129 | CCCGTACG | 0.0984
130 | ATTAGGTC | 0.207
131 | ACTCTTGG | -0.179
132 | TCACGACA | 0.212
133 | ACCTTTCC | -0.271
134 | CTACGTGC | 0.354
135 | CACGCAAC | 0.379
136 | CCGTGATA | -0.0242
137 | CTGGGCTA | -0.317
138 | AGTATTAC | 0.331
139 | ATGTATGA | 0.288
140 | TAACGGCA | 0.0289
141 | CATGGTAG | -0.193
142 | ACTAAGTA | 0.0919
143 | GGGTGAAC | -0.114
144 | GGTAAACA | 0.136
145 | AACTCTCA | 0.0877
146 | AGTGACGG | 0.146
147 | AAGTCAGT | -0.0135
148 | CCGACGAA | 0.144
149 | GCGCGTCC | -0.15
150 | TGGCGTAA | 0.414

Row | Sequence | PBM E-score
151 | CAAACGTG | 0.272
152 | GGGCGTAA | -0.0261
153 | CACGTATA | 0.431
154 | AGAACCAG | -0.306
155 | AATATGAC | 0.367
156 | AACGTGTA | 0.247
157 | AATCTAAC | 0.124
158 | AGATAGCC | -0.299
159 | ACGTAGTG | 0.452
160 | GCAGTAGA | -0.0999
161 | AAAGACGT | 0.448
162 | CCCTACCA | -0.0655
163 | CAACTTAC | 0.0405
164 | GGCAGATA | -0.0846
165 | GACCTCGC | -0.122
166 | AAGAAAGG | 0.00665
167 | AAATTACC | 0.0333
168 | ACGACGCC | 0.0289
169 | CTCGGATC | -0.0845
170 | ATGCGTAC | 0.291
171 | AAGTCACG | 0.126
172 | AGTATGAC | 0.376
173 | GCACGTAC | 0.34
